High-throughput results (PubChem BioAssay)
Most compounds without a hit are left out; they make up all but 3.6% or so of the library.
GALC G270D act: A Novel Cell-Based Assay to Identify Small Molecules for B -Galactocerebrosidase; P54803; 145M-Twi-hGALC-G270D cells, HMU-beta-Gal fluorescence, 48 h; Potency, µM (doses to about 57.5 µM), most hits filed as activators; 45,000 compounds, 0.1% hits; further: potency means the concentration at half of the fitted maximal effect; 0% is about no effect; nearly all actives have a fitted effect of over 65% in size
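qHTS, 1536-well; 145M-Twi-hGALC-G270D cells (WT line also made) in DMEM/F12 + 10% FBS; compound incubation on live cells; HMU-β-gal 0.1 mM final, pH 5.2, NaTC; carbonate stop; fluorescence increase = enhanced residual activity.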
DRV1 agonist: qHTS for Agonists of Human Resolvin D1 Receptor DRV1; Probable G-protein coupled receptor 32 (Homo sapiens), O75388; CHO-K1 GPR32 beta-arrestin PathHunter luminescence, 90 min; zero percent set by DMSO-only wells; activation, % at 76.9 µM; 48,000 compounds, 2.5% hits;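 active means activation of at least 60% and not above a set upper limit, about 1 call in 100 departs from these limits; inconclusive means activation of 40% to 60%, or above that upper limit; inactive means activation under 40%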; further: 0% is about no effect
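PathHunter enzyme-fragment complementation, CHO-K1 GPR32 stable line; 2,500 cells/well, overnight attach; cpd 90 min 37 °C 5% CO2; detection reagent 1 h RT; chemiluminescence. DMSO = EC0.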
NTMT1 inh: Primary qHTS for Inhibitors of N-terminal methyltransferase 1 (NTMT1): MTaseGlo Assay | AID 1645870, 2021 | Potency, µM (series often up to 114 µM), for inactives: at the top dose activity change, negative = inhibition, most hits filed as inhibitors | 59,000 compounds, 2.5% hits | NTMT1 MTase-Glo SAH luminescence, purified enzyme;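 further: potency means the concentration at half of the fitted maximal effect; plate controls were DMSO vehicle for no effect and no enzyme for full effect; nearly all actives have a fitted effect of over 65% in size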
Target sequence (Q9BV86 whole entry, looked up): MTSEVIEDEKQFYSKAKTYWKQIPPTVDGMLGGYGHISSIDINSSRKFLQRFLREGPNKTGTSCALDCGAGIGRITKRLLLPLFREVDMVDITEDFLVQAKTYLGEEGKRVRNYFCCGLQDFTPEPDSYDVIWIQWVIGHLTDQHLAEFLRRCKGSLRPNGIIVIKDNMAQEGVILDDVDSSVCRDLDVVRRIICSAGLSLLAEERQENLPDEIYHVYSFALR
TSG101-PTAP inh: qHTS Validation Assay for Inhibitors of HIV-1 Budding by Blocking the Interaction of PTAP/TSG101: Sytravon Library Screen. Fluorescence polarization, FITC-PTAP peptide/Tsg101, 20 min. Potency, µM (doses to about 115 µM), usual class: inhibitors. 44,000 tested, under 10 active; further: potency means the concentration at half of the fitted maximal effect; 0% is about no effect
Target sequence (Q99816 whole entry, looked up): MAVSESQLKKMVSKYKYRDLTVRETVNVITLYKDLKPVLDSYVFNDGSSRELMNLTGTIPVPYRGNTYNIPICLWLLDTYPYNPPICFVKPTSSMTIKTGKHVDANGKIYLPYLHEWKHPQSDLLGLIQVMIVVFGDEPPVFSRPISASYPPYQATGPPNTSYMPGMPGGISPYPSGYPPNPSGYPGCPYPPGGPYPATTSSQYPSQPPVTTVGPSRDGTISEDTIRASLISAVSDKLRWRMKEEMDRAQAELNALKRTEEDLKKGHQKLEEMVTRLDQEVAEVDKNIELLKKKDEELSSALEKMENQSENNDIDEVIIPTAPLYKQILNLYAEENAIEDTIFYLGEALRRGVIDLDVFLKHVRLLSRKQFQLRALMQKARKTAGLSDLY
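Steps: Tsg101 binding domain (10 uM final) in HEPES pH 7.5/NaCl/Tween 20/EDTA/TCEP; add compound; add FITC-PTAP peptide (50 nM final); incubate 20 min r.t.; read polarization.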
GALK inhibitor: qHTS Assay for Inhibitors of Human Galactokinase (GALK): NCGC Sytravon Library Screen | recombinant GALK, Kinase-Glo ATP luminescence, 1 h | 44,000 tested, under 10 active | Potency, µM (series often up to 57.5 µM), for the others: at the highest dose activity, negative = inhibition, usual class: inhibitors | AID 1347072, 2019 | P51570;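 further: plate controls were full GALK reaction for no effect and reaction lacking GALK for full effect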
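5 nM GALK; 35 uM ATP; 100 uM D-galactose; 20 mM HEPES pH 8.0, 5 mM MgCl2, 60 mM NaCl, 1 mM DTT, 0.01% BSA; 1 h RT; Kinase-Glo Plus luminescence.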
B2AR arrestin ag: qHTS assay of beta-arrestin-biased ligands of beta2-adrenergic receptor: NCGC Sytravon Library Screen; Potency, µM (titrated, usually from 46.1 µM), usual class: activators; HTLA Tango cells, beta-arrestin recruitment, luciferase luminescence, 18 h; 44,000 tested, under 10 active;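 further: potency means the concentration at half of the fitted maximal effect; 0% = DMSO and full agonism = EC100 isoproterenol or metaproterenol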
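Tango cell line, 1% FBS DMEM; cpd titration up to 46 microM; 18 hr, 37 degrees C, 5% CO2. Luciferin/ATP substrate mix added, 15 min RT, luminescence. %Activity, CRC fitting, curve-class categorization.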
* = called active by the depositor; i = inactive; ? = inconclusive; / = no result shown; ! = not active in a repeat; [ ] = another dose, or the depositor's remark. Unless noted, the call rests on the fitted dose curve; in most records, active means well fitted curve in the direction sought with a large enough effect; inconclusive means small, poorly fitted or top-dose-only effect, or another doubt; inactive means no such curve, though single readings can be large; an effect the other way counts as inactive or inconclusive.

SMILES	GALC G270D act	DRV1 agonist	NTMT1 inh	TSG101-PTAP inh	GALK inhibitor	B2AR arrestin ag
O=c1cc(-c2ccccc2)oc2cc(O)c(O)c(O)c12	/	/	28µM*!	/	/	/
COc1cc(N2CCN(C)CC2)ccc1Nc1nc(N)c(C(=O)c2c(Cl)cccc2Cl)s1	/	/	4%[57.5 µM]	/	/	/
CCN(CC)CCCNC(=O)c1ccc2c(c1)sc1nc(-c3ccc(C)cc3)cn12	i	-8	50µM*	i	2%	i
CC(C)(C)NC(=O)c1cncn1C1CCN(c2ccc(-c3nnc(C(F)(F)F)o3)cn2)CC1	/	/	13%	/	/	/
COc1ccc(C(=O)Nc2ccc3nc4n(c(=O)c3c2)CCCCC4)cc1OC	i	11	4%	i	3%	i
Cc1ccc2nc3sc(C(=O)NC4CCCC4)cc3cc2c1	/	/	1%[57.5 µM]	/	/	/
CSc1nn(Cc2cccc(F)c2)c(N(C(C)=O)C(C)=O)c1S(=O)(=O)c1ccccc1	i	83*	17%	i	-4%	i
CN1CCN(C2CCC(n3cc(-c4ccc(Oc5ccccc5)cc4)c4c(N)ncnc43)CC2)CC1 (stereo not drawn)	/	/	28µM*!	/	/	/
Cc1ccc(C2NC(=O)c3n[nH]c(-c4cccs4)c32)cc1 (stereo not drawn)	i	120*	-19%	i	7%	i
COCCCNC(=O)c1cnn(-c2ccccc2Cl)c1C1CCN(C(=O)OC(C)(C)C)CC1	i	-16	89µM*	i	3%	i
Nc1nccc2c1ncn2[C@@H]1C=C(CO)[C@@H](O)[C@H]1O	/	/	-97%	/	/	/
NC(=O)C1CCN(c2ncc(Br)s2)CC1	/	/	40µM*	/	/	/
O=C(Nc1ccc(N2CCC(N3CCCCC3)CC2)c(C(=O)O)c1)c1ccccc1	i	26	50µM*	i	3%	i
CC1=C(/C=C/C(C)=C\C=C\C(C)=C/C(=O)O)C(C)(C)CCC1	/	/	-2%[57.5 µM]	/	/	/
CCOc1ccc(Nc2ncnc3c2nc2n3CCCCC2)cc1	i	85*	-27%	i	1%	i
CCOC(=O)c1ccc(NC(=O)c2c(NCc3cccc(OC)c3OC)sc3c2CCC3)cc1	i	-12	56µM*	i	1%	i
C[C@@H]1O[C@@H](O[C@H]2[C@H](O[C@H]3[C@H](O[C@H]4CC[C@@]5(C)C(CC[C@]6(C)C5CC=C5[C@@H]7CC(C)(C)CC(=O)[C@]7(C)CC[C@]56C)[C@@]4(C)CO)O[C@H](C(=O)O)[C@@H](O)[C@@H]3O)O[C@H](CO)[C@H](O)[C@@H]2O)[C@H](O)[C@H](O)[C@H]1O (stereo partly drawn)	/	/	-2%[12.6 µM]	/	/	/
Cc1ccc(C)c(NC(=O)N(C)CCc2c(C)nn(C)c2C)c1	i	-13	13%	i	1%	i
Cc1cc(N[S+](=O)([O-])c2ccc(NC(=O)Cc3ccc(C(F)(F)F)c(F)c3)cc2)no1	/	/	8%	/	/	/
Cc1ccccc1C(=O)Nc1c(C)nc(Nc2ccccc2)nc1Nc1ccccc1	i	5	13%	i	-9%	i
O=c1c2oc3ccccc3c2n(Cc2ccccc2)c(=O)n1Cc1ccco1	i	-7	89µM*	i	3%	i
CCOc1ccc(OCC)c(NC(=O)C(NS(=O)(=O)c2ccc(Br)s2)c2ccccc2)c1 (stereo not drawn)	i	85*	4%	i	1%	i
O=C(Nc1nc(-c2ccc(Br)cc2)ns1)c1ccccc1F	i	60*	2%	i	-6%	i
COc1ccc(-c2cc(C(C)=O)c(C)n2CCC(=O)Nc2cc(Cl)ccc2C)cc1	i	-21	89µM*	i	1%	i
COc1ccc(NS(=O)(=O)c2ccc3[nH]c4c(c3c2)CCCCC4)cc1	i	74*	?	i	-1%	i
SMILES	GALC G270D act	DRV1 agonist	NTMT1 inh	TSG101-PTAP inh	GALK inhibitor	B2AR arrestin ag
COc1ccc(Nc2cc(C(=O)NCc3ccccc3)c3ccccc3n2)c(OC)c1	i	-31	-4%	i	8%	i
CC1(C)CCCC2(C)C1C(=O)C=C(C(=O)O)C2(O)C(=O)O (stereo not drawn)	/	/	-13%[57.5 µM]	/	/	/
Nc1cccc(-c2cc3c(Oc4cccc(O)c4)ncnc3[nH]2)c1	/	/	22µM*!	/	/	/
Cc1cccc(-c2[nH]c(C(C)(C)C)nc2-c2ccc3c(c2)OCO3)n1	/	/	24%	/	/	/
CCCCN(C)CC(O)Cn1cc(/C=C/C(=O)c2ccc(C)cc2)c2ccccc21 (stereo not drawn)	i	65*	?	i	-1%	i
Cc1ccc(CNCc2ccccc2)s1	i	-4	8%	i	-1%	i
Cc1cccc(-c2nc3c4ccccc4n(CC(=O)Nc4cccc(F)c4)c(=O)n3n2)c1	i	76*	-2%	i	-1%	i
O=C(NCc1ccccc1Cl)C1CCC(CNS(=O)(=O)c2ccc(Br)s2)CC1 (stereo not drawn)	i	98*	?	i	2%	i
CCCN1CCCc2cc(CN(CCCN3CCOCC3)C(=O)Nc3ccc(Cl)c(Cl)c3)ccc21	i	0	79µM*	i	-1%	i
O=C(CSc1cn(CCNC(=O)c2cccc(C(F)(F)F)c2)c2ccccc12)Nc1ccc2c(c1)OCCO2	i	112*	-3%	i	7%	i
